# PubChem BioAssay AID588473 (Sanford-Burnham Center for Chemical Genomics, 2011)
# About 1,600 (0.46%) of roughly 350,000 compounds were called active. Many of the other results were omitted from the sample, so actives are more common in it than they were. A number with no mark means an inactive call.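 How the source made its calls: active means activation of at least 50%, plus an integration ratio under a set limit after plate pattern correction; inactive means the rest.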
# System: CRF-binding protein / CRF receptor 2 complex (human)
# Assay: activators of CRF-R2 with CRF-BP – cell-based, HEK293, calcium dye fluorescence, uHTS, primary screen (AID 588473);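 further: plate controls were neutral control wells without compound for no effect and CRF at EC100 for full effect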
# Settings: calcium dye fluorescence (FLIPR), at 13.2 µM, stronger effect = higher value, percent of saturating CRF peptide response
row,SMILES,activation
1,N#C/C(=C/c1ccc(N2CCOCC2)o1)C(=O)N1CCOCC1,67.4% (active)
2,CC(C)(C)OC(=O)NCCCCCC(=O)N/N=C/c1coc2ccccc2c1=O,-5.17%
3,OC(COCCC12CC3CC(CC(C3)C1)C2)CN1CCCCC1 (centres undefined),0.79%
4,Cc1cc(S(=O)(=O)c2cc3ccc(O)c(C)c3oc2=O)ccc1F,91.1% (active)
5,COC(=O)c1cc(NC(=O)c2nn(C)c(=O)c3ccccc23)cc(C(=O)OC)c1,-0.23%
6,Cc1cccn2c(=O)c3cc(C#N)c(=O)n(CCCN4CCOCC4)c3nc12,2.16%
7,COc1ccccc1CNC(=O)C1CCCN(S(=O)(=O)c2cccc3cccnc23)C1 (centres undefined),-0.51%
8,Cc1cc2nc3c(=O)n(Cc4ccccc4)c(=O)[nH]c3nc2cc1N,89.5% (active)
9,C=CCC1=C/C(=C\c2c(N)n3nc(CC(=O)N4CCOCC4)sc3nc2=O)C=C(OC)C1=O,83.2% (active)
10,COc1ccccc1C(=O)Nc1ccccc1C(=O)Nc1ccccc1,0.57%
11,CCCS(=O)(=O)N1CCC(C(=O)NCCc2ccc(OC)c(OC)c2)CC1,-0.54%
12,NS(=O)(=O)c1ccc(-c2ccc(/C=C3\SC(=O)NC3=O)o2)cc1,-4.11%
13,CCN1/C(=C/c2ccc3ccc(C)cc3[n+]2CC)Sc2ccccc21,143% (active)
14,COc1ccc2c(c1)SC(C)CC2=O (centres undefined),-0.7%
15,CCCCCC(=O)NC(=S)NNC(=O)c1ccc([N+](=O)[O-])cc1,96.3% (active)
16,CCc1nnc(NC(=O)CSc2nc(SC)ns2)s1,113% (active)
17,Cc1ccccc1Cn1nc(C)c(NC(=O)C(F)(F)F)c1C,-0.93%
18,COC(=O)c1cc(C(=O)OCC(=O)Nc2cc(C)on2)cc([N+](=O)[O-])c1,-3.69%
19,COc1ccc(NC(C(=O)Nc2cccc(C(C)=O)c2)c2ccccc2)cc1 (centres undefined),-0.34%
20,COc1cc(CNCc2ccc3c(c2)OCO3)c([N+](=O)[O-])cc1OC,-1.29%
21,CC(Nc1ccc([N+](=O)[O-])cc1[N+](=O)[O-])c1ccccc1 (centres undefined),-3.71%
22,CCOC(=O)c1ccc(N/C(=N/S(=O)(=O)c2ccccc2)c2ccccc2)cc1,-1.91%
23,CCn1cc(CN2CCN(CC(C)(C)C)C(CCO)C2)c2ccccc21 (centres undefined),4.34%
24,COc1ccc(N(CC(=O)N2CCCCCC2)S(=O)(=O)c2ccccc2)cc1,0.06%

row,SMILES,activation
1,O=C(CN(c1cc(C(F)(F)F)ccc1Cl)S(=O)(=O)c1ccccc1)NCc1cccnc1,1.6%
2,CN(NS(=O)(=O)c1cccs1)c1ncc(C(F)(F)F)cc1Cl,-0.09%
3,Cc1cccc(NC(=O)CCN2CC(C)CC(C)C2)c1 (centres undefined),-0.13%
4,C[C@H]1NS(=O)(=O)c2cc(Cl)ccc2O[C@@H]1c1ccccc1,-0.01%
5,CCn1nnnc1SCC(=O)c1ccc(C)cc1C,1.45%
6,Cc1cc(C)c(S(=O)(=O)NCC(c2ccc3c(c2)OCO3)N2CCOCC2)c(C)c1 (centres undefined),-1.15%
7,Cc1ccccc1NC(=O)C(C)c1ccc(-c2ccccc2)c(F)c1 (centres undefined),1.53%
8,CCN(CC)S(=O)(=O)c1ccc(OC)c(NC(=O)CCc2c(C)noc2C)c1,-0.44%
9,CCOc1ccccc1C1CC(c2ccccc2)Nc2nc(N)nn21 (centres undefined),8.41%
10,CN(C)S(=O)(=O)c1ccc(C(=O)NCC2(N3CCOCC3)CCCCC2)cc1,0.88%
11,CCc1ccc(CN(C)C(=O)CCc2nnc(-c3ccc(-c4ccccc4)cc3)o2)nc1,-0.63%
12,CCCc1nc2c(c(=O)c3ccccc3n2C)c(=O)n1C1CCCCCC1,137% (active)
13,CCCc1c(C(=O)N/N=C(\C)CCc2ccc(OC)cc2)nnn1-c1nonc1N,-0.36%
14,CCN(CC)S(=O)(=O)c1ccc(Cl)c(C(=O)NC(C)C(c2cccs2)N2CCCC2)c1 (centres undefined),0.2%
15,Cc1cccc(C(=O)N2CCN(S(=O)(=O)N3CCCCC3)CC2)c1,-0.46%
16,CCN(CC)C(=O)C1=C(C)N(Cc2ccc(F)cc2)C(=O)C(CC(=O)NCc2cccc3ccccc23)C1 (centres undefined),-1.12%
17,CCCS(=O)(=O)N1CCCC(C(=O)NCCN2CCCCC2C)C1 (centres undefined),2.69%
18,COc1ccc(N(CC(=O)Nc2ccc(F)c(F)c2)S(=O)(=O)c2c(C)[nH]c(=O)[nH]c2=O)cc1,-1.2%
19,COc1cc(OC)cc(C(=O)NC(C(=O)N2CCC2)C(C)C)c1 (centres undefined),2.01%
20,COc1cc(-c2nnc(NC(=O)CS(=O)(=O)c3ccc(Cl)cc3)o2)cc(OC)c1OC,3.74%
21,CCOC(=O)Cc1c(C)nc2c(C#N)c(C)nn2c1C,-2.38%
22,CC1(C)O[C@H]2CC(=O)OCC23[C@H]2CC[C@@]4(C)[C@H](c5ccoc5)OC(=O)[C@H]5O[C@]54[C@]2(C)C(=O)C[C@@H]13 (some centres undefined),1.6%
23,COC1=C/C(=C/c2c(N)n3nc(CC(=O)N4CCOCC4)sc3nc2=O)C=CC1=O,9.37%
24,COc1ccccc1N(CC(=O)N1CCCCC1)S(=O)(=O)c1ccccc1,59.4% (active)

row,SMILES,activation
1,Cc1ccc(C(=O)N/N=C/c2sc(=O)n(Cc3cccc(C(=O)O)c3)c2Cl)cc1,1.16%
2,O=C(NC(=O)N1CCOCC1)c1ccccc1,5.54%
3,O=C1c2cccc3c([N+](=O)[O-])ccc(c23)C(=O)N1CC1CCCO1 (centres undefined),12.3%
4,Cc1nn(C)cc1N1C(=O)c2cccc3c(N)ccc(c23)C1=O,200% (active)
5,Cc1ccc(CNC(=O)c2ccc3c(c2)S(=O)(=O)c2ccccc2C3=O)cc1,-0.74%
6,CN1C(=O)c2cccc3c(N)ccc(c23)C1=O,222% (active)
7,COc1cccc2c1C(=O)c1c(O)c3c(c(O)c1C2=O)CC(O)(C(C)=NNC(=O)c1ccc(Cl)c(Cl)c1)CC3OC1CC(N)C(O)C(C)O1 (centres undefined),67.3% (active)
8,COc1ccc(-c2nnc(NC(=O)CS(=O)(=O)c3ccc(Cl)cc3)o2)c(OC)c1,-1.55%
9,O=C(Nc1cccc(F)c1)c1coc(=O)c(Br)c1,67% (active)
10,CCOC(=O)/C(C#N)=C/c1ccc(N2CCCCC2)cc1,69.9% (active)
11,O=C(CCc1nc(-c2ccccc2)no1)Nc1cccc(C(=O)NC2CC2)c1,-1.3%
12,COc1ccc2c(c1)C(=O)CC(c1ccccc1)O2 (centres undefined),-2.49%
13,CC(=O)NC(=S)NNC(=O)c1ccc(Br)cc1,-4.92%
14,C=CCn1c(=O)c2ccccc2n2c(SCC(=O)N3CCCc4ccccc43)nnc12,75.3% (active)
15,C=C(C)CSc1nc(N)c2c3c(sc2n1)CCC3,155% (active)
16,CCN(CC)CCCC(C)n1c2nc(=O)[nH]c(=O)c-2nc2cc(Cl)ccc21 (centres undefined),192% (active)
17,CC1CC(NC(=O)/C(C#N)=C/c2ccc[nH]2)CC(C)(C)C1 (centres undefined),2.1%
18,Cc1nn(C)c(C)c1C(C)NC(=O)c1ccc(OC2CCN(Cc3ccccn3)CC2)cc1 (centres undefined),3.71%
19,CCN(C(=O)Cc1nc(N)n[nH]1)C1(C(=O)Nc2ccccc2)CCCCC1,1.43%
20,Cc1nn(CC#N)c(=O)n1N(C)c1ncc(C(F)(F)F)cc1Cl,1.06%
21,O=C(NCCc1c[nH]c2ccccc12)C1CCN(Cc2ccc(Br)cc2)CC1,7.6%
22,CSc1ccccc1NC(=O)C(C)N1C(=O)c2ccccc2S1(=O)=O (centres undefined),1.1%
23,COc1ccc([C@H]2CC(=O)C=C(/C=C/c3ccc(Cl)cc3)C2)cc1,2.34%
24,COc1ccc(C2CC(c3cccs3)Nc3nnnn32)cc1 (centres undefined),-1.43%

row,SMILES,activation
1,O=C(N/N=C/c1sc(N2CCCCC2)nc1-c1cccs1)c1cccnc1,62.8% (active)
2,CC(C)OC(=O)C(C#N)c1nc2ccccc2nc1N1CCN(Cc2ccccc2)CC1 (centres undefined),4.17%
3,Cc1noc(C)c1S(=O)(=O)N(C)Cc1ccccc1,-2.84%
4,NS(=O)(=O)c1ccc(NC(=O)COC(=O)C2(c3ccc(F)cc3)CCCC2)cc1,-2.26%
5,Cc1cccc(C)c1N1CCN(S(=O)(=O)N2CCOCC2)CC1,16.7%
6,Cc1cc(Cl)ccc1C(=O)C1CCCN(C(=O)c2ccc3c(c2)OCO3)C1 (centres undefined),-0.83%
7,COc1cc(C)ccc1OCC(=O)OCC(=O)c1ccc[nH]1,2.06%
8,COc1cc(NC(=O)c2ccccc2NS(=O)(=O)c2ccc(Cl)s2)cc(OC)c1,59.3% (active)
9,O=c1c2cc(Br)ccc2nc(-c2cccc(Cl)c2)n1O,66.9% (active)
10,Cc1c(NC(=O)c2coc(=O)c(Br)c2)c(=O)n(-c2ccccc2)n1C,-1.21%
11,COc1cccc(N2CC(NC(=O)c3ccc4ccccc4c3)CC2=O)c1 (centres undefined),-0.96%
12,Cc1cccc(-c2nnc(SCC(=O)O)n2Cc2ccccc2)c1,-1.45%
13,CCOc1ccc(C(=O)NC2CCN(C(=O)Nc3ccccc3OC)CC2)cc1,1.14%
14,Cc1ccc(C(=O)COC(=O)CCCC(=O)NC2CCCCC2)cc1[N+](=O)[O-],1.32%
15,Cc1cc(C)c(S(=O)(=O)Nc2c(C)n(C)n(-c3ccccc3)c2=O)cc1[N+](=O)[O-],-0.78%
16,COC(=O)c1ccc(C(=O)OC)c(NC(=S)N2CCN(c3cc(Cl)ccc3C)CC2)c1,2.16%
17,O=C(CSc1nnc(-c2ccc([N+](=O)[O-])cc2)o1)Nc1ccccn1,-0.44%
18,CC(C)CC(O)C1CCN(C(=O)CCc2nnc(-c3ccc4c(c3)OCO4)o2)CC1 (centres undefined),-0.38%
19,CCCCn1c(=S)[nH]c2ncccc2c1=O,2.09%
20,COC(=O)C1=C(C(=O)c2ccc(C)cc2)C(c2ccccc2)n2nnnc2N1 (centres undefined),-0.02%
21,O=c1oc2ccccc2c(=O)c2ccccc12,0%
22,CC(C(=O)NC1CCS(=O)(=O)C1)N1C(=O)/C(=C/c2ccc(Cl)cc2)SC1=S (centres undefined),0.11%
